Reference: PubChem BioAssay (NCATS)
Records with an inconclusive call do not appear. The source made the active and inactive calls. The call rests on the fitted dose curve; in most records, active means well fitted curve in the direction sought with a large enough effect; inconclusive means small, poorly fitted or top-dose-only effect, or another doubt; inactive means no such curve, though single readings can be large; an effect the other way counts as inactive or inconclusive.

How the values were obtained:
[1] = Cellular Toxicity (caspase-3) Mesangial (AID 660); conditions: mesangial cells, normalized: DMSO 0%, 100 µM tamoxifen 100%; at 91.7 µM (top of the series)
Procedure, shortened: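 Human renal glomerular mesangial cells (1000/well) were treated with compounds for 16 h at 37 °C in complete medium, then caspase 3/7 activity was read by Caspase-Glo luminescence. Data were normalized to DMSO and 100 uM tamoxifen; AC50 from Hill fits.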

[2] = Cellular Toxicity (caspase-3) SK-N-SH (AID 661);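 further: 0% = DMSO basal and 100% = 10 µM staurosporine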
Procedure, shortened: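 SK-N-SH human neuroblastoma cells (1500/well) were treated with compounds for 16 hr at 37 °C in complete medium; caspase 3/7 activity was read by Caspase-Glo luminescence. AC50 came from Hill fits of data normalized to DMSO and 10 uM staurosporine.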

[3] = Cellular Toxicity (caspase-3) H-4-II-E (AID 663); conditions: H-4-II-E rat hepatoma, scaled: DMSO 0%, 100 µM tamoxifen 100%; at 92.2 µM (top of the series);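 further: cells exposed to compound for 16 hr before readout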
Procedure, shortened: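 Rat hepatoma H-4-II-E cells (1500/well) plated 5 hr, then exposed to compound titrations for 16 hr at 37 °C. Caspase-Glo 3/7 luminescence read after 20 min at RT; data normalized to DMSO and 100 uM tamoxifen, AC50 from Hill fits.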

[4] = Cellular Toxicity (caspase-3) Hek293 (AID 664); conditions: HEK293 caspase-3 activation, DMSO = 0%, 100 µM tamoxifen = 100%; at 92.2 µM (top of the series);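 further: cells exposed to compound for 16 h at 37 °C before readout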
Procedure, shortened: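 HEK293 cells were exposed to compounds in complete medium for 16 hr at 37 °C, then caspase-3/7 activity was read by Caspase-Glo 3/7 luminescence after 20 min at room temperature. Data normalized to DMSO and 100 uM tamoxifen; AC50 from Hill fits.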

[5] = Cellular Toxicity (caspase-3) N2a (AID 665);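 further: compound exposure lasted 16 h at 37 °C before readout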
Procedure, shortened: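 Mouse N2a neuroblastoma cells (1500/well) were treated with compounds for 16 h at 37 °C, then caspase-3/7 activity was read by Caspase-Glo luminescence after 1 h at room temperature. Data were normalized to DMSO and 10 uM staurosporine; AC50 from Hill fits.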

[6] = Cellular Toxicity (caspase-3) NIH 3T3 (AID 666);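 further: caspase signal read after 16 h compound exposure; 0% = DMSO basal and 100% = 100 µM tamoxifen stimulation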
Procedure, shortened: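 Mouse NIH 3T3 fibroblasts (1000 cells/well) were treated with compound for 16 hr at 37°C in complete medium; caspase-3/7 activity was read by Caspase-Glo luminescence. Normalized to DMSO and 100 uM tamoxifen; AC50 from Hill fits.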

[7] = Cellular Toxicity (caspase-3) Renal Proximal Tubule (AID 667); conditions: Potency: caspase-3 activation;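 further: cells exposed to compound for 16 hours at 37 °C before detection; 0% = DMSO basal and 100% = 10 µM staurosporine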
Procedure, shortened: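 Primary rat proximal tubule cells, 1000/well, 5 h plating at 37 °C, then compound 16 h at 37 °C. Caspase-Glo 3/7 reagent, 1 h RT, luminescence. Normalized to DMSO (basal) and 10 uM staurosporine (100%); Hill-fit AC50.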

[8] = target: Cytochrome P450 3A4 (Homo sapiens) (UniProt P08684); experiment: qHTS Assay for Inhibitors and Substrates of Cytochrome P450 3A4 (AID 884); further: on the % scale 0 is the no-effect control and ±100 the full control effect; nearly all actives have a fitted effect of over 50% in size
Procedure, shortened: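 20 nM human CYP3A4 with 25 uM Luciferin-PPXE (at KM) in 200 mM KPO4, preincubated 10 min with compound; NADPH regeneration started a 60 min RT reaction. Luciferin detected by luminescence, normalized to 57 uM ketoconazole as full inhibition.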

[9] = Cell Viability - LYMP2-001 (AID 921);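 further: 0% = DMSO only and full inhibition = tetraoctylammonium bromide control wells; nearly all actives have a fitted effect of over 70% in size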
Procedure, shortened: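 Human lymphoblastoid cells (Coriell), 2500 per well, were preincubated 5 hr at 37 C, then exposed to compounds in complete medium for 24 hr at 37 C. Cellular ATP was read by CellTiter-Glo luminescence; AC50 from Hill fits of concentration-response data.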

[10] = MultiTox-Fluor Cytotoxicity Assay - LYMP1-001 - Dead Cells (AID 946)
Procedure, shortened: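 Cytotoxicity as increased dead-cell protease fluorescence (bis-AAF-R110, 485/520 nm), read 60 min after MultiTox-Fluor reagent. Human lymphoblastoid line exposed 16 h; Hill-fitted AC50, with DMSO as 0% and 15 uM tetraoctylammonium bromide as 100%.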

[11] = Cell Viability - LYMP1-002 - Assay at 16 hr (AID 948);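 further: 0% = DMSO alone and full effect = 92 µM tetraoctylammonium bromide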
Procedure, shortened: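 Human lymphoblastoid cells (LYMP1-002), 2500/well, were preincubated 5 hr at 37 C, then exposed to compounds for 16 hr at 37 C in complete medium. Cellular ATP was read by CellTiter-Glo luminescence after 30 min at room temperature; AC50 from Hill fits.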

[12] = MultiTox-Fluor Cytotoxicity Assay - LYMP1-002 - Live Cells (AID 955); further: on the % scale 0 is the no-effect control and ±100 the full control effect
Procedure, shortened: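 Human lymphoblastoid LYMP1-002 cells, 2500/well in complete medium, rested 5 hr at 37 C, then exposed to compounds for 16 hr at 37 C. Live-cell protease cleavage of GF-AFC read by fluorescence (Ex/Em 405/510) after 60 min at room temperature; AC50 from Hill fits.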

[13] = MultiTox-Fluor Cytotoxicity Assay - LYMP1-002 - Dead Cells (AID 960); further: nearly all actives have a fitted effect of over 60% in size
Procedure, shortened: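 Human lymphoblastoid cells (LYMP1-002), 2500/well in complete medium, were exposed to compounds for 16 hr at 37 C. Dead-cell protease activity was read as bis-AAF-R110 fluorescence (Ex/Em 485/520), normalized to DMSO and 15 uM tetraoctylammonium bromide; AC50 from Hill fits.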

[14] = MultiTox-Fluor Cytotoxicity Assay - LYMP1-003 - Dead Cells (AID 961); further: nearly all actives have a fitted effect of over 70% in size
Procedure, shortened: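 Dead-cell protease release, detected as bis-AAF-R110 fluorescence at 485/520 nm, was measured in LYMP1-003 cells after 16 h compound treatment at 37 C. AC50 values came from Hill-modeled qHTS curves normalized to DMSO (0%) and 15 uM tetraoctylammonium bromide (100%).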

[15] = MultiTox-Fluor Cytotoxicity Assay - LYMP1-003 - Live Cells (AID 962);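 further: 0% = DMSO only and full loss = 92 µM tetraoctylammonium bromide; cytotoxic hits lower the live-cell protease signal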
Procedure, shortened: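 LYMP1-003 human lymphoblastoid cells (2500/well) in complete medium were preincubated 5 hr at 37 C, then exposed to compounds for 16 hr at 37 C. Live-cell protease cleavage of GF-AFC read by fluorescence (Ex/Em 405/510); AC50 from Hill fits.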

[16] = Cell Viability - LYMP1-003 - Assay at 24 hr (AID 963);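 further: plate controls were DMSO only for no effect and tetraoctylammonium bromide positive control for full effect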
Procedure, shortened: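 Human lymphoblastoid LYMP1-003 cells (2500/well) were rested 5 hr at 37 C, then exposed to compounds in complete medium for 24 hr at 37 C. Cellular ATP was quantified by CellTiter-Glo luminescence, and AC50 values came from Hill fits of concentration-response data.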

[17] = Cell Viability - LYMP1-003 - Assay at 40 hr (AID 964); further: on the % scale 0 is the no-effect control and ±100 the full control effect; nearly all actives have a fitted effect of over 60% in size
Procedure, shortened: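 Human lymphoblastoid LYMP1-003 cells, 2500/well in complete medium, rested 5 hr at 37 C, then exposed to compounds for 40 hr at 37 C. Viability read as intracellular ATP by CellTiter-Glo luminescence; AC50 from Hill fits of concentration-response data.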

[18] = Cell Viability - LYMP2-003 (AID 965);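 further: cells exposed to compounds for 24 h before reading; 0% = DMSO only and full effect = 92 µM tetraoctylammonium bromide; nearly all actives have a fitted effect of over 50% in size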
Procedure, shortened: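 Human lymphoblastoid cells (2500/well) were pre-incubated 5 hr at 37 C, then exposed to compounds over a concentration range for 24 hr at 37 C. Intracellular ATP was read by CellTiter-Glo luminescence; AC50 came from Hill-equation fits.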

[19] = MultiTox-Fluor Cytotoxicity Assay - LYMP1-001 - Live Cells (AID 947);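 further: 0% = DMSO only and full inhibition = tetraoctylammonium bromide control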

Sequence of Cytochrome P450 3A4 (Homo sapiens) (P08684 whole entry, looked up): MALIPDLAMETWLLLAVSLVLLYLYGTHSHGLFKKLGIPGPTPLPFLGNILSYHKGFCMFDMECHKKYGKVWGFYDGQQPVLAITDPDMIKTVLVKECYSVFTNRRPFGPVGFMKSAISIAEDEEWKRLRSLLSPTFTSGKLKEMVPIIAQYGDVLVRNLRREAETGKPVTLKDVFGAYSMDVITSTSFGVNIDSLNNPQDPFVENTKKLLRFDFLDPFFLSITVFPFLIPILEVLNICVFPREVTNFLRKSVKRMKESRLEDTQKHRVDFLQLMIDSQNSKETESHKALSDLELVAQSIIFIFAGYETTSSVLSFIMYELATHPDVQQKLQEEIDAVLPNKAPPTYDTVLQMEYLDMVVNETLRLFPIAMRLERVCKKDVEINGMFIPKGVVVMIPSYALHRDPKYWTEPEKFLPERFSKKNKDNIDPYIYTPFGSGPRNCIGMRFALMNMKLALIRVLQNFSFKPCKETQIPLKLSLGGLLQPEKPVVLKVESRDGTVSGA

Nc1ccccc1[N+](=O)[O-]
inactive: caspase-3 activation [1] -0.609% | outcome [2] | caspase-3 activation [3] 1.23% | caspase-3 activation [4] -2.96% | outcome [5] | outcome [6] | Potency [7] | Potency [8] | Potency [9] | outcome [10] | outcome [11] | outcome [12] | outcome [13] | Potency [14] | Potency [15] | Potency [16] | Potency [17] | Potency [18]

O=Cc1ccccc1Cl
inactive: caspase-3 activation [1] -0.514% | outcome [2] | caspase-3 activation [3] 2.39% | caspase-3 activation [4] 2.31% | outcome [5] | outcome [6] | Potency [7] | Potency [8] | outcome [10] | outcome [19] | outcome [11] | outcome [12] | outcome [13] | Potency [14] | Potency [15] | Potency [16] | Potency [17] | Potency [18]

CC=O
inactive: caspase-3 activation [1] 1.5% | outcome [2] | caspase-3 activation [3] 1.97% | caspase-3 activation [4] 2.27% | outcome [5] | outcome [6] | Potency [7] | Potency [8] | Potency [9] | outcome [10] | outcome [11] | outcome [12] | Potency [14] | Potency [15] | Potency [16] | Potency [17] | Potency [18]

Nc1nc(CC(=O)O)cs1
inactive: caspase-3 activation [1] 0.647% | outcome [2] | caspase-3 activation [3] 0.956% | caspase-3 activation [4] -1.7% | outcome [5] | outcome [6] | Potency [7] | Potency [8] | Potency [9] | outcome [10] | outcome [11] | outcome [12] | outcome [13] | Potency [14] | Potency [15] | Potency [16] | Potency [17] | Potency [18]

CC(=O)OCc1ccco1
inactive: caspase-3 activation [1] -0.525% | outcome [2] | caspase-3 activation [3] -0.245% | caspase-3 activation [4] -4.85% | outcome [5] | outcome [6] | Potency [7] | Potency [8] | Potency [9] | outcome [10] | outcome [11] | outcome [12] | outcome [13] | Potency [15] | Potency [16] | Potency [17] | Potency [18]

CC1CCC2CC1C2(C)C (configuration not stated)
inactive: caspase-3 activation [1] 0.29% | outcome [2] | caspase-3 activation [3] 1.27% | caspase-3 activation [4] -2.62% | outcome [5] | outcome [6] | Potency [7] | Potency [8] | Potency [9] | outcome [10] | outcome [11] | outcome [12] | outcome [13] | Potency [14] | Potency [15] | Potency [16] | Potency [17] | Potency [18]

CCC=O
inactive: caspase-3 activation [1] -0.374% | outcome [2] | caspase-3 activation [3] 0.94% | caspase-3 activation [4] 1.43% | outcome [5] | outcome [6] | Potency [7] | Potency [8] | outcome [10] | outcome [19] | outcome [11] | outcome [12] | outcome [13] | Potency [14] | Potency [15] | Potency [16] | Potency [17] | Potency [18]

CCCC(Cl)CCCC(Cl)CCC(Cl)CCC(Cl)CCC(Cl)CCCC(Cl)CCC (configuration not stated)
inactive: caspase-3 activation [1] 1.24% | outcome [2] | caspase-3 activation [3] 0.272% | caspase-3 activation [4] -1.03% | outcome [5] | outcome [6] | Potency [7] | Potency [8] | Potency [9] | outcome [10] | outcome [11] | outcome [12] | outcome [13] | Potency [14] | Potency [15] | Potency [16] | Potency [17] | Potency [18]

c1ccsc1
inactive: caspase-3 activation [1] -0.223% | outcome [2] | caspase-3 activation [3] 0.78% | caspase-3 activation [4] -0.842% | outcome [5] | outcome [6] | Potency [7] | Potency [8] | Potency [9] | outcome [10] | outcome [11] | outcome [12] | Potency [14] | Potency [15] | Potency [16] | Potency [17] | Potency [18]

CCOCCO
inactive: caspase-3 activation [1] -0.559% | outcome [2] | caspase-3 activation [3] -0.494% | caspase-3 activation [4] -0.913% | outcome [5] | outcome [6] | Potency [7] | Potency [8] | outcome [10] | outcome [19] | outcome [11] | outcome [12] | outcome [13] | Potency [14] | Potency [15] | Potency [16] | Potency [17] | Potency [18]

CC(C)C=O
inactive: caspase-3 activation [1] 1.06% | outcome [2] | caspase-3 activation [3] 0.472% | caspase-3 activation [4] -1.91% | outcome [5] | outcome [6] | Potency [7] | Potency [8] | Potency [9] | outcome [10] | outcome [11] | outcome [12] | outcome [13] | Potency [14] | Potency [15] | Potency [16] | Potency [17] | Potency [18]

O=C(O)/C=C/C(=O)O
inactive: caspase-3 activation [1] -0.622% | outcome [2] | caspase-3 activation [3] 1.4% | caspase-3 activation [4] -1.62% | outcome [5] | outcome [6] | Potency [7] | Potency [8] | Potency [9] | outcome [10] | outcome [11] | outcome [12] | Potency [14] | Potency [15] | Potency [16] | Potency [17] | Potency [18]

C=CC(=O)OCCCC
inactive: caspase-3 activation [1] 0.429% | outcome [2] | caspase-3 activation [3] -0.465% | caspase-3 activation [4] 0.453% | outcome [5] | outcome [6] | Potency [7] | Potency [8] | Potency [9] | outcome [11] | outcome [12] | outcome [13] | Potency [14] | Potency [15] | Potency [16] | Potency [17] | Potency [18]

Cc1ccc(C)c([N+](=O)[O-])c1
inactive: caspase-3 activation [1] 0.386% | outcome [2] | caspase-3 activation [3] -0.213% | caspase-3 activation [4] 0.434% | outcome [5] | outcome [6] | Potency [7] | Potency [8] | Potency [9] | outcome [10] | outcome [11] | outcome [12] | outcome [13] | Potency [14] | Potency [15] | Potency [16] | Potency [17] | Potency [18]
